Data from PubChem BioAssay AID1851 (National Center for Advancing Translational Sciences (NCATS), 2009).
Among all 16,000 compounds or so, about 5,700 (36%) were called active. Another 24% or so got no clear call; they are omitted. The list shows a part of the results. Values without a mark were called inactive. The call rests on the fitted dose curve; in most records, active means well fitted curve in the direction sought with a large enough effect; inconclusive means small, poorly fitted or top-dose-only effect, or effect the other way; inactive means no such curve, though single readings can be large or run the other way.

biological target: Cytochrome P450 1A2 (Homo sapiens) (UniProt P05177); assay: Cytochrome panel assay with activity outcomes; conditions: recombinant CYP, pro-luciferin dealkylation, luminescence, p450-cyp1a2; series mostly up to 57.1 µM
Sequence (P05177 whole entry, looked up): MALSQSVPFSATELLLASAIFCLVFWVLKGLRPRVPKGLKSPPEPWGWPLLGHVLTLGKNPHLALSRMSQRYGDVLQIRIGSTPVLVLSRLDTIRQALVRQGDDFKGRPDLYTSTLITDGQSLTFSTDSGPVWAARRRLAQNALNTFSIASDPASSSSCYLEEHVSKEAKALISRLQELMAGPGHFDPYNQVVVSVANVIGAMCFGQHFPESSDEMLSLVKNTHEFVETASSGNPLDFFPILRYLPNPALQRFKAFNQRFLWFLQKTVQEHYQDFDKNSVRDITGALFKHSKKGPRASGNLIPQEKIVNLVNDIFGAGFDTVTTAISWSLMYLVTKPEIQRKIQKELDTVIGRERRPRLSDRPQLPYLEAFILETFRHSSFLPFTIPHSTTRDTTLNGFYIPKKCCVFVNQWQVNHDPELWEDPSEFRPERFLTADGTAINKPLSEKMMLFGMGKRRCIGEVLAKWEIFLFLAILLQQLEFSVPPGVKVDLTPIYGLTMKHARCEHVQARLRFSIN
On the % scale 0 is the no-effect control and ±100 the full control effect.

Compound | activity, negative = inhibition | AC50
CCN1C(=O)[C@H]2[C@H]3[C@H](O)[C@H](O)C/C(=N/OCC(C)C)[C@H]3CC[C@@H]2C1=O | -1.29% [at 11.4 µM] | –
COCC(=O)N1CCC2(CCN(Cc3ccncc3)CC2)CC1 | – | 10 µM (active)
COc1ccc(C(=O)COC(=O)c2ccc(NC(=O)c3ccccc3)cc2)cc1 | – | inactive
O=C(O)CC12C[C@H]3C[C@@H](CC(O)(C3)C1)C2 | -11.2% [at 11.4 µM] | –
C=CCNS(=O)(=O)c1cccc2cc(C(=O)O)c(O)cc12 | – | 1.58 µM (active)
Cc1ccnc(NS(=O)(=O)c2ccc(N)cc2)n1 | – | inactive
N#CC(c1ccc(Cl)cc1)(c1ncc(C(F)(F)F)cc1Cl)N1CCOCC1 (stereo not drawn) | – | inactive
CCN(CC)CCNC(=O)c1cc(S(C)(=O)=O)ccc1OC | – | inactive
Cn1c(=O)c2c(ncn2CCO)n(C)c1=O | -8.78% [at 25.6 µM] | –
O=[N+]([O-])c1ccc(-c2cnc(SCc3ccccc3Cl)[nH]2)cc1 | – | 6.31 µM (active)
O=c1c(-c2ccccc2)nc2cnc(Oc3cccc(Cl)c3)nc2n1C1CC1 | – | 1.58 µM (active)
O=C(c1cccc(F)c1)N1CCC2(CC1)CN(c1ccncc1)C2 | – | inactive
O=C(CNC(=O)c1ccco1)OCc1c(F)cccc1Cl | – | 25.1 µM (active)
CC(C)(C)n1ncc2c(=O)n(CC(=O)NCc3ccccc3Cl)cnc21 | – | inactive
NS(=O)(=O)c1cc2c(cc1Cl)NC(CSCc1ccccc1)=NS2(=O)=O | – | inactive
Cc1c(OC(=O)c2ccc([N+](=O)[O-])cc2)c2c(c[n+]1C)COC(C)(C)OC2 | – | 17.8 µM (active)
O=S(=O)(NCc1cc(-c2ccc(Cl)cc2)no1)c1ccc(Cl)cc1 | – | 8.91 µM (active)
CCOC(=O)N1CCC(NC(=O)CSCc2cnn(-c3ccccc3)c2-n2cccc2)CC1 | – | inactive
COC(=O)C/C=C\[C@@H](C)[C@@H](/C=N\OC[C@@H](O)COCc1ccco1)OC | -1.53% [at 11.4 µM] | –
O=C(c1ccccc1)N1CCSC1=S | – | 14.1 µM (active)
O=C(NC1(C(F)(F)F)NC(=O)N(Cc2cccnc2)C1=O)c1ccccc1 (stereo not drawn) | – | 6.31 µM (active)
COc1cc(Br)c(C(C)NC(=O)c2cccc(Br)c2)cc1OC (stereo not drawn) | – | 12.6 µM (active)
COc1ccc(N2C(=O)NC3CC2(C)Oc2ccccc23)cc1OC (stereo not drawn) | – | inactive
CN(C)c1ccc(-c2nc(Nc3ccncc3)c3ccccc3n2)cc1 | – | 0.501 µM (active)
CCCC[C@@H]1C[C@H]1C(NC(=O)c1cccs1)c1ccc(C(F)(F)F)cc1 (stereo partly drawn) | – | 2 µM (active)

Compound | activity, negative = inhibition | AC50
COc1ccccc1CCn1c(=O)c(-c2ccccc2)nc2cncnc21 | – | 1 µM (active)
CCCCOC(=O)CCc1c(C)[nH]c(=O)c(C#N)c1C | – | inactive
O=C(c1csnn1)N1CCC2(CC1)CCN(C(c1ccccc1)c1ccccc1)CC2 | – | inactive
Cc1cc2ccccn2c1C(=O)c1nc(N2CCOCC2)ncc1Cl | – | 15.8 µM (active)
O=C(O)CP(=O)(O)O | – | inactive
S=C(NCc1ccccn1)Nc1cccc(Cl)c1 | – | 2.82 µM (active)
Cc1ccccc1-c1nc(-n2ccnc2)c2ccccc2n1 | – | 0.316 µM (active)
COc1cccc(-c2cncnc2-n2ccnc2)c1 | – | 0.1 µM (active)
Cc1cnc(C(=O)OCC(=O)NC(C)C)cn1 | – | inactive
CC(C)(Oc1ccc(Cl)cc1)C(=O)Nc1ccncc1 | – | 20 µM (active)
CCCCOc1ccccc1C1CC(=O)NC2=C1C(=O)CCC2 (stereo not drawn) | – | inactive
COC(=O)[C@@]1(Cc2ccc(OC)cc2)[C@@H]2[C@@H](CC(=O)[C@H]2CC(=O)C(=O)N2CCCC2)CN1C(=O)c1ccccc1 | – | inactive
Cc1cc(NC(=O)c2ccco2)ccc1-n1cnnn1 | – | 14.1 µM (active)
OC[C@@H]1O[C@@H](n2cnc3c(SCc4ccccc4)ncnc32)[C@@H](O)[C@H]1O | -17.2% [at 2.29 µM] | –
CCC(C)NS(=O)(=O)c1ccc(OCC(=O)NCC2CCCO2)cc1 (stereo not drawn) | – | inactive
Cn1cc(-c2nc3cncnc3n(-c3ccccc3)c2=O)c2ccccc21 | – | 1.58 µM (active)
CN1CCC[C@@H](CC2c3ccccc3Sc3ccccc32)C1 | – | inactive
Cc1ccccc1-c1cncnc1NCc1cccnc1 | – | 15.8 µM (active)
O=C(Nc1cccnc1)C1COc2ccccc2O1 (stereo not drawn) | – | 11.2 µM (active)
Cc1ccc(CNCC(O)(c2ccc(F)cc2)c2ccc(F)cc2)cc1 | – | inactive
C[C@@H](CCc1ccc(O)cc1)NCCc1ccc(O)c(O)c1 | – | inactive
CCC(=O)O[C@@]1(C(=O)SCF)[C@@H](C)C[C@H]2[C@@H]3C[C@@H](F)C4=CC(=O)C=C[C@@]4(C)[C@]3(F)[C@@H](O)C[C@]21C | – | inactive
CCOc1ccc2ccccc2c1C(=O)N[C@@H]1C(=O)N2[C@@H]1SC(C)(C)[C@@H]2C(=O)O | – | inactive
Cn1c(=O)c2[nH]c(COCc3nc4c([nH]3)c(=O)n(C)c(=O)n4C)nc2n(C)c1=O | 4.47% [at 2.29 µM] | –
C#CCSc1nc(Cc2ccc(Cl)cc2)nc2ccccc12 | – | 1.26 µM (active)

Compound | activity, negative = inhibition | AC50
CCOC(=O)c1sc(NC(=O)CSc2nc(C)cc(C)n2)c(C#N)c1C | – | 10 µM (active)
COc1ccc(C(=O)N2CCC3(CCN(Cc4ccncc4)CC3)CC2)cc1 | – | inactive
Cc1cnc(CNc2ncncc2-c2ccccc2Cl)cn1 | – | 15.8 µM (active)
CC(C)(N=NC(C)(C)C1=NCCN1)C1=NCCN1 | -3.55% [at 11.4 µM] | –
O=C(N/N=C/c1ccc([N+](=O)[O-])o1)c1cc(-c2ccncc2)nc2ccccc12 | – | 15.8 µM (active)
CCCn1c(=O)c2[nH]c(C3CCCC3)nc2n(CCC)c1=O | – | 0.251 µM (active)
COc1ccc(NC(=O)N2CC3(CCN(S(=O)(=O)c4ccccc4)CC3)C2)cc1 | – | inactive
Cc1ccc(C(C(=O)NC2CCCCC2)N(CC2CCCO2)C(=O)CNC(=O)c2cccs2)cc1 (stereo not drawn) | – | inactive
c1ccc(-c2nc(NCCCn3ccnc3)c3oc4ccccc4c3n2)cc1 | – | 0.0398 µM (active)
CC(C)=NO[C@@H](C)c1cc(-c2c(C)cc(C)cc2C)no1 | -3.7% [at 11.4 µM] | –
CC(C)C(=O)Cc1ccc2ccccc2n1 | – | 3.16 µM (active)
CC(=O)N1CCC2(CCCN(c3ccccn3)C2)CC1 | – | inactive
O=C1c2ccccc2-c2n[nH]c3cccc1c23 | – | 0.0158 µM (active)
Oc1cc2c(cc1O)[C@H](c1ccccc1)CNCC2 | – | inactive
NC(N)=NC(=O)Cc1c(Cl)cccc1Cl | – | inactive
Clc1ccccc1-c1nc(N2CCNCC2)c2ccccc2n1 | – | 2.51 µM (active)
Cc1ccc(S(=O)(=O)NC(=O)c2cccn2C)cc1 | – | inactive
CCCCC#Cc1nc(N)c2ncn([C@@H]3O[C@@H](C(=O)NCC)[C@H](O)[C@@H]3O)c2n1 | – | inactive
CN(C(=O)CN(CCO)CC(=O)N(C)C(C)(C)Cc1ccccc1)C(C)(C)Cc1ccccc1 | – | inactive
CCc1cc2c(nc1CC)CCN(CC/C(C)=N/OC[C@H]1O[C@H](c3ccccc3)C=C[C@@H]1Oc1ccc(OC)cc1)C2 | 0.11% [at 11.4 µM] | –
O=C(Cc1ccc(Cl)c(Cl)c1)OCCN1CCCC1 | – | 12.6 µM (active)
O=S(=O)(c1ccccc1)N1CCC2(CCN(Cc3ccccc3)CC2)CC1 | – | inactive
CNc1ccnc(-c2ccccc2CN(C)C)n1 | – | 12.6 µM (active)
Cc1nc(N=Nc2ccc(S(=O)(=O)O)cc2S(=O)(=O)O)c(COP(=O)(O)O)c(C=O)c1O | – | inactive
COC(=O)c1cc(NC(=O)/C=C/c2ccc3c(c2)OCO3)cc(C(=O)OC)c1 | – | 12.6 µM (active)

Compound | activity, negative = inhibition | AC50
C/C(=N\OC(=O)c1ccccc1)c1cc(-c2ccc(Cl)cc2)no1 | – | 2.82 µM (active)
CCCCC1(C)OC(=O)C(=Cc2ccc(N(CC)CC)cc2)C(=O)O1 (stereo not drawn) | – | 5.01 µM (active)
O=C(c1cnccn1)N1CCC[C@@]2(CCN(c3cccc(-c4ccccc4)c3)C2)C1 | – | 25.1 µM (active)
Cc1cnc(CNc2cc(-c3cccc(C#N)c3)ncn2)cn1 | – | 15.8 µM (active)
O=C(Oc1ccccc1)N1CCC2(CC1)CN(c1ccccn1)C2 | – | inactive
CS(=O)(=O)Nc1cccc(-c2ccc3ncnc(NCc4cccs4)c3c2)c1 | – | 0.0794 µM (active)
CN(C)c1ncc2ncc(=O)n(C3CC3)c2n1 | – | 3.16 µM (active)
CCC(C)[C@H](NC(=O)Nc1ccc(Oc2ccccc2)cc1)C(=O)O (stereo partly drawn) | – | inactive
O=C1CCCC=C1[C@@H](O)CCOC(c1ccccc1)(c1ccccc1)c1ccccc1 | -6.79% [at 11.4 µM] | –
CCCc1cc2c(n1Cc1cc(F)cc(F)c1)C(C)C1CN(C(=O)c3ccccc3)C(C)(C(=O)OC)C21 (stereo not drawn) | – | inactive
CCOc1cc(CNCCO)c(Cl)cc1OCC(=O)NCCc1ccccc1 | – | 6.31 µM (active)
CC(C)OCCCNC(=O)C1CC(=O)N(C2CCCCCCC2)C1 (stereo not drawn) | – | inactive
O=C(Cn1nnc(-c2ccccc2)n1)OCc1ccccc1 | – | 1.78 µM (active)
O=C(CP(=O)(c1ccccc1)c1ccccc1)Nn1cnnc1 | – | inactive
Cc1cccc(NC(=O)CSc2nc(-c3ccccc3)c(C#N)c(=O)[nH]2)c1C | – | inactive
CCOC(=O)c1c(NC(=O)C2C3CCC(O3)C2C(=O)O)sc(C)c1-c1ccc(C)cc1 (stereo not drawn) | – | inactive
CCn1c2ccccc2c2cc(NS(=O)(=O)c3ccccc3C)ccc21 | – | 3.16 µM (active)
CN(C)c1ccc(-c2nc(N3CCNCC3)c3ccccc3n2)cc1 | – | 10 µM (active)
COc1ccc(C(=O)N2CCC3(CC2)CN(C(=O)NC(C)C)C3)cc1 | – | inactive
CC(CO)Nc1nc(SCc2ccccc2)nc2sc3c(c12)CCC3 (stereo not drawn) | – | 0.2 µM (active)
COc1ccc(CC(=S)N2CCOCC2)cc1OC | – | inactive
CCN(CC)CCn1c(=S)[nH]c2cc3c(cc2c1=O)OCO3 | – | 15.8 µM (active)
COCCNc1ncnc2ccc(-c3cccc(NS(C)(=O)=O)c3)cc12 | – | 0.794 µM (active)
